NPC1 promoter act – NPC1 promoter activation. Huh7 NPC1 promoter luciferase reporter, 24 h. AID 485313. Potency, µM (top dose mostly 9.22 µM), for the others: at the top dose activation, actives largely listed as activators. hit rate 2.4% among 320,000; also: % of control where 0% means no effect; nearly all actives have a fitted effect of over 60% in size
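Huh7 cells stably carrying NPC1 promoter–luciferase, plated in Opti-MEM with 10% FBS for 2 h, were exposed to compound in DMSO for 24 h at 37 °C; luciferase reagent was added for 10 min and luminescence read.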
Rab9 prom act – activates the Rab9 promoter; Huh7 Rab9 promoter-luciferase reporter, luminescence, 24 h; Potency, µM (doses to about 9.22 µM), inactives show top-dose activation, negative = inhibition, actives largely listed as activators; hit rate 2.8% among 320,000; AID 485297; also: % of control where 0% means no effect; nearly all actives have a fitted effect of over 60% in size
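Luminescence from Amplite-detected luciferase (10 minutes, ambient) reports Rab9 promoter activation. Before that, stable Rab9-luciferase Huh7 cells (1500/well, reduced-serum OP-MEM I plus 10% FBS) were exposed to compound for 24 hours at 37C.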
KinaseGlo FLuc – blocks Kinase-Glo luciferase, a counter-screen artifact; Potency, µM (doses to about 38.3 µM), inactives show at the highest dose activity change, negative = inhibition, most hits filed as inhibitors; hit rate 0.28% among 200,000; Q27757; AID 1379; Kinase-Glo luciferase, ATP luminescence, 8 min; also: % is scaled to controls: 0 for no effect and ±100 for the full control effect; nearly all actives have a fitted effect of over 60% in size
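Kinase-Glo luciferase light output from ATP and luciferin was measured with 10 uM ATP, within the enzyme's linear range. Buffer: 50 mM imidazole pH 7.2, 50 mM KCl, 7 mM MgCl2, 0.01% Tween 20, 0.05% BSA; luminescence read after 8 min at ambient temperature.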
ELG1 genotoxic – inducers of genotoxicity in HEK293T ELG1-luciferase cells; Potency, µM (series often up to 46 µM), inactives show at the highest dose activity change, positive = activation, hits mostly activators; hit rate 1.3% among 330,000; HEK293T ELG1-luciferase reporter, luminescence, 16 h; also: % of control where 0% means no effect; nearly all actives have a fitted effect of over 60% in size
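ELG1-luciferase HEK293T cells, 2,000/well; compound pinned in; 16 hr, 37 °C, 5% CO2; ONE-Glo, 30 min RT; luminescence on CCD imager.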
FLuc modulator – counter-screen for miR-21 project: firefly luciferase inhibitors or activators. hit rate 6.9% among 360,000. purified FLuc, Km substrates, luminescence inhibition. P08659. Potency, µM (doses to about 57.5 µM), inactives show top-dose activity change, negative = inhibition, most hits filed as inhibitors;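 also: plate controls were vehicle for no effect and reference inhibitor for full effect; nearly all actives have a fitted effect of over 55% in size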
Target sequence (P08659 whole entry, looked up): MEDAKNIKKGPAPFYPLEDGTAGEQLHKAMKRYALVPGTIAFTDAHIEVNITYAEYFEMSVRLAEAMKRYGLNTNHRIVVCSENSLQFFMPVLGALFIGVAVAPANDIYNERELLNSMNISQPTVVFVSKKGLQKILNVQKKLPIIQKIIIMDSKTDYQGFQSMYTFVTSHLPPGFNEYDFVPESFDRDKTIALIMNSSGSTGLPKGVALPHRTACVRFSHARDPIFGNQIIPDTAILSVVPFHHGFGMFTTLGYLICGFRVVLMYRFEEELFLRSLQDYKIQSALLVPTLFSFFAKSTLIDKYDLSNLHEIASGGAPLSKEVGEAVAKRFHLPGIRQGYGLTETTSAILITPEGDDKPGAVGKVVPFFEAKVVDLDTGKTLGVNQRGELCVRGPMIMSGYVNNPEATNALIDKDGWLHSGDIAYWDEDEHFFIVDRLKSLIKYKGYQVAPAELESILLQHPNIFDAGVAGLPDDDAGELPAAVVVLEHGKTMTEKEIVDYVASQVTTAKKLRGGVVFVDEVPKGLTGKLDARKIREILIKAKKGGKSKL
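Biochemical qHTS of compounds, final roughly 60 µM downward over six points, against 10 nM purified firefly luciferase using Km concentrations of substrates (10 uM D-luciferin, 10 uM ATP) in Tris acetate pH 7.5 buffer; luminescence output.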
SMN2 splice enh – enhancers of SMN2 splice variant expression; Potency, µM (doses to about 46.1 µM), inactives show top-dose activity change, positive = activation, usual class: activators; HEK293 SMN2-luciferase splicing reporter, luminescence, 30-36 h; hit rate 2.8% among 210,000; also: % of control where 0% means no effect; nearly all actives have a fitted effect of over 55% in size
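HEK293 cells carry an SMN2 minigene-luciferase reporter in which exon 7 inclusion puts luciferase in frame. Cells were seeded at 2000 cells/well, attached for 10-12 hours, then exposed to compounds for 30-36 hours at 37C before ONE-Glo luminescence.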
An asterisk follows results filed as active; u = inconclusive; x = no result given; [ ] = another dose, or the depositor's remark. Hits are enriched below; roughly 7.4% of the tested compounds scored in any of these assays. Calls follow the shape of the dose curve; as a rule, active = well fitted curve in the direction sought with a large enough effect; inconclusive = small, poorly fitted or top-dose-only effect, or another doubt; inactive = no such curve, though single readings can be large; an effect the other way counts as inactive or inconclusive. Potency is read from the fitted curve at half-maximal effect.

SMILES	NPC1 promoter act	Rab9 prom act	KinaseGlo FLuc	ELG1 genotoxic	FLuc modulator	SMN2 splice enh
COc1cc(SC)ccc1C(=O)Nc1ccc(S(=O)(=O)N2CCCC2)cc1	-0.1%	-4.2%	-4.5%	17.6%	-6.9%	-20.0%
CC(C)(C)c1ccc(C(=O)NCc2nnc(SCC(=O)NC3CCCC3)o2)cc1	1.9%	1.8%	x	-1.2%	u	x
O=C(Nc1nc(-c2cccs2)cs1)C1=COCCO1	u	u	-1.4%	u	12µM*	12.6µM*
Cc1ccc(NC(=O)CN2C(=O)NC3(CCCCCC3)C2=O)cc1Cl	-4.2%	-4.1%	x	1.3%	-10.3%	x
Nc1ccc2nc(NC(=O)C3CCCCC3)sc2c1	u	4.47µM*	-4.4%	20.6µM*	6.75µM*	14.1µM*
O=C(O)CCCc1nc(-c2ccc(Cl)cc2)no1	0.0%	21.2%	2.5%	1.1%	u	2.8%
COc1ccc(C2=C/C(=C\c3cccc(OC(C)=O)c3)C(=O)O2)cc1	0.4%	2.0%	-6.4%	1.8%	23.9µM*	u
O=Cc1ccc(-c2nc3ccccc3s2)o1	27.0%	u	u	u	10.7µM*	11.2µM*
Cc1ccc(C(=O)Nc2ccc(-c3nc4ccccc4s3)c(O)c2)c(C)c1	x	x	x	x	-0.1%	x
O=c1cc(-c2ccccc2)nc2cc(-c3ccc(F)cc3)[nH]n12	x	x	x	x	u	10.3%
COc1ccc2nc3sc(C(=O)NCCN4CCc5ccccc5C4)cc3cc2c1	2.0%	12.7%	1.5%	6.9%	u	3.6%
CC1CCc2sc(C(=O)N/N=C/c3ccc(O)cc3)cc2C1 (centres undefined)	0.4%	-1.0%	x	15.3%	2.13µM*	x
Cc1cc(NCCCn2ccnc2)n2ncc(-c3ccccc3)c2n1	0.398µM*	0.112µM*	-13.9%	0.291µM*	0.338µM*	-38.4%
COc1ccc(-c2nc(-c3ccncc3)no2)cc1	0.501µM*	0.562µM*	x	u	2.13µM*	x
Nc1sc(-c2ccccc2)cc1C(=O)N/N=C/c1ccc(Cl)cc1	-0.2%	-0.8%	x	1.3%	6.01µM*	x
Clc1ccc2oc(-c3ccccn3)nc2c1	2.51µM*	3.16µM*	u	u	-20.7%[2.3 µM]	15.8µM*
COc1ccc(/C=N/NC(N)=S)cc1OC(=O)c1cccc2ccccc12	1.1%	5.3%	-4.1%	-5.3%	6.01µM*	-47.3%
COC(=O)CSc1nc(N)c2c3c(sc2n1)CCCC3	0.5%	5.4%	x	13.0%	9.53µM*	x
COC(=O)c1ccc(NC(=O)c2cccc(NC(=O)c3ccco3)c2)cc1	-8.8%	8.2%	x	0.5%	-13.7%	x
O=C(COc1ccc(Cl)cc1)Nc1ccc(Cl)cn1	u	u	x	u	12µM*	x
CC(C)CN(CC(C)C)C(=O)c1cc2c(=O)n3ccccc3nc2s1	-4.3%	0.3%	x	-5.0%	-2.3%	x
CCOc1ccc(-n2c(SCC(=O)N3CCC(C)CC3)nc3c([nH]c4ccccc43)c2=O)cc1	x	x	x	x	1.4%	x
O=C(NCC1CCCO1)C1CC(c2ccccc2Cl)=NO1 (centres undefined)	-4.4%	2.5%	-1.8%	15.3%	-4.8%	x
O=C(Cn1nnc2ccccc21)c1ccc(Cl)cc1	u	u	x	6.9%	u	x
COc1ccc(-n2nc(C(=O)NCC(=O)N3CCOCC3)c3ccccc3c2=O)cc1OC	-5.5%	-1.1%	x	-5.1%	23.9µM*	x
SMILES	NPC1 promoter act	Rab9 prom act	KinaseGlo FLuc	ELG1 genotoxic	FLuc modulator	SMN2 splice enh
CC(NC(=O)c1sc2ccccc2c1Cl)C1CCCO1 (centres undefined)	u	u	-1.2%	u	9.53µM*	11.2µM*
Cc1ccc(NC(=S)c2ccncc2)c(C)c1	-0.8%	-5.0%	x	-4.9%	-0.3%	x
COc1cccc(C(=O)N=c2sc3cc(S(C)(=O)=O)ccc3n2C)c1	u	3.55µM*	-4.0%	u	-14.2%	7.1%
Cc1ccc(-n2c(=O)c3c(cnn3C)n(CC(=O)Nc3c(C)cccc3C)c2=O)cc1	x	x	x	x	-5.4%	2.9%
O=C(Nc1ccc(Br)cc1)c1ccc(F)c(S(=O)(=O)N2CCc3ccccc32)c1	x	x	x	x	-8.7%	x
Cc1cccc(N2CCN(C(=O)CCS(=O)(=O)c3ccc4c(c3)CC(=O)N4C)CC2C)c1 (centres undefined)	x	x	x	x	3.8%	x
O=C(COC(=O)c1cc(-c2cccs2)nc2ccccc12)c1ccc(F)cc1	x	x	x	x	u	-9.4%
